The term AC50 denotes the midpoint of the concentration-response curve, whichever way the signal moves.

Our source for the outcome and AC50 values is PubChem BioAssay (EPA / NIEHS).

Activity calls are given as the source filed them. Rule for the calls: active = hit-call score of the fitted dose curve at least 0.9, where 1 is the maximum; inactive = score below 0.9.

Cytochrome P450 3A4 (Homo sapiens), sequence (P08684 whole entry, looked up): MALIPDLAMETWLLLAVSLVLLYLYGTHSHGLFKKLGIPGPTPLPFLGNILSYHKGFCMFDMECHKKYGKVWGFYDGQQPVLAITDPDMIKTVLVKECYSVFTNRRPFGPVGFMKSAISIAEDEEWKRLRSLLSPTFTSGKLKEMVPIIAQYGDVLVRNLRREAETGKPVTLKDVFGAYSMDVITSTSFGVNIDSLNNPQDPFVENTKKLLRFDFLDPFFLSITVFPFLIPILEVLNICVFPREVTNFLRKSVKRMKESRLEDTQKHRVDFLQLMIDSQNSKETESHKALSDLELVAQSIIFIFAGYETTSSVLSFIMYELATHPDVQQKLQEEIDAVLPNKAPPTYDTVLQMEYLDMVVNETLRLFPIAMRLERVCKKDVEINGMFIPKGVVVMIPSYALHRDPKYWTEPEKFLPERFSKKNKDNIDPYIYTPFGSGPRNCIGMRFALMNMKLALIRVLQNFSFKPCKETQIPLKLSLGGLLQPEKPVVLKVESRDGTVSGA

Read-out in the test: Cytochrome P450 3A4 (Homo sapiens) (UniProt P08684)
Description: LTEA_HepaRG_CYP3A4: Life Technologies and Expression Analysis (LTEA) Assay for CYP3A4 using HepaRG (AID 2283487). The settings on record: mRNA level, 48 h; actives raise or lower the signal. As for the experimental part:
LTEA_HepaRG is a cell based, multiplexed-readout assay that uses HepaRG, a human liver cell line, with measurements taken at 48 hours after chemical dosing on a 96-well plate.LTEA_HepaRG_CYP3A4 is one of 102 assay component(s) measured in the LTEA HepaRG cell culture assay. It is a marker of NR mediated metabolism.Data from the assay component LTEA_HepaRG_CYP3A4 was analyzed into 1 endpoint. This assay endpoint, LTEA_HepaRG_CYP3A4, was analyzed with bidirectional fitting relative to DMSO as the negative control and baseline of activity. Using a type of inducible reporter, measures of mRNA induction for gain or loss-of-signal activity can be used to understand regulation of transcription factor activity. To generalize the intended target to other relatable targets, this assay endpoint is annotated to the cyp intended target family, where the subfamily is xenobiotic metabolism.
A total of 1060 chemcials from the ToxCast library were tested in eight-point concentration-response experiments. Cell culture and cytotoxicity assays were conducted at Thermo Fisher Scientific's Custom Services facility (Madison, WI). A single lot of human HepaRG cells (Thermo Fisher Scientific, Frederick, MD) was used for the cell culture experiments. 96-well format collagen type I coated plates of human HepaRG cells were prepared using established methods. Briefly, cryopreserved HepaRG cells were thawed, plated at a density of approximately 100,000 cells/well in HepaRG Thaw, Plate, and General Purpose media (HPRG770, Thermo Fisher Scientific), and incubated for 48 hours. 0.5% DMSO was selected as vehicle control to balance the requisite need of DMSO in HepaRG cultures to maintain differentiation (for example, baseline metabolism, proportions of hepatocytes vs. cholangiocytes), while enabling further hepatic receptor pathway activation (for example, PXR and CAR) in response to chemical exposure. 48 hours after plating, the culture medium was replaced with HepaRG Serum-Free Incudtion Media. Cells were exposed to each test chemical in duplicate and maintained in CO2 incubators for another 48 hours. Chemical plates were thawed to room temperature and 200x concentrations of treatment groups were prepared. 8-point conentration-reponse curves were made with the highest exposure at 100 uM, followed by half-log dilutions, all in 0.5% DMSO. Each test plate contained variouse controls, induction positive controls (1mM phenobarbital), cytotoxicity positive controls ([…] aflatoxin B1), vehicle controls (0.5% DMSO), and total lysis controls (0.5% DMSO). Cell morphology images were taken using an Essen IncuCyte FLR automated microscope, with six 96-well plates imaged in about 24 minutes. Images were captured and exported and JPEG files. Spent culture media was transfered to black-well plates for the LDH assay, and remaining media was sorted at -80 C for later use. Cells were treated with RLT buffer and frozen until shipped for gene expression analysis. Total RNA was isolated from the cell suspension in 75 uL of Buffer RLT (Qiagen, Germantown, MD 20874) by Quintiles/Expression Analysis (Durham, NC) using a custom isolation procedure. Total RNA from each plate well was transferred to a preamplification plate. Fluidigm's 96.96 Dynamic ArrayTM (Fluidigm, Amsterdam, the Netherlands) technology was used for gene expression analyses by quantitative reverse transcription polymerase chain reaction (qRT-PCR, performed by Quintiles/Expression Analysis, Durham, NC)89. Standard TaqManTM Assays (Applied Biosystems/ThermoFisher Scientific, Foster City, CA) were used to assess the expression of 93 genes selected based on their selectivity and sensitivity to important hepatic receptors known to be modulated by environmental chemicals; importance in human hepatocyte functionality; and hepatotoxicity. […]
As to `CCCCCCCCCC(=O)O`, the compound was called inactive.
Regarding `CC(C)(O)c1ccc(CNC(=O)c2cccnc2Oc2ccc3nonc3c2)cc1`, the AC50 was 8.42 µM (active).
`NC(=O)c1nc(-c2cccc(-c3cc(F)ccc3OCC(F)(F)C(F)(F)F)c2)n[nH]1`: the AC50 was 81.1 µM (active).
On to `NCc1cccc(C2CCN(C(=O)c3ccc(C#Cc4ccccc4F)o3)CC2)c1`, for which the AC50 is 75.2 µM (active).
Regarding `O=C1O[C@H]([C@@H](O)CO)C(O)=C1O`, the call was inactive.
Take `O=C1CCC(C2CCCCC2)CC1`: the AC50 was 32.5 µM (active).
As to `CN(C[C@@H](CC[N+]12CCC(C3CCCCC3)(CC1)CC2)c1ccc(Cl)c(Cl)c1)C(=O)c1cc(C(F)(F)F)cc(C(F)(F)F)c1`, the AC50 is 30.9 µM (active).
With `COc1ccc2cc(S(=O)(=O)N[C@H](CC(=O)N[C@H](Cc3ccc(CN4[C@H](C)CCC[C@@H]4C)cc3)C(=O)N(C)C(C)C)c3ccc4c(c3)OCO4)ccc2c1`, the concentration at half-maximal activity (AC50) is 24 µM (active).
As for `CCOC(=O)O[C@H](C)OC(=O)c1ccc2c(c1)cc(C(=O)NC1CCN(C(C)C)CC1)n2Cc1cc(-c2ccc(Cl)s2)on1`, the call was inactive.
In the case of `CCCOC(=O)c1cc(O)c(O)c(O)c1`, the AC50 is 1.14 µM (active).
For `Cc1cc2c(cc1C(F)(F)F)N(C(=O)Nc1ccc(Oc3cccnc3C)nc1)CC2`, the AC50 was 1.89 µM (active).
Take `CCCCCCCCOc1ccc(C(=O)c2ccccc2)c(O)c1`: the call was inactive.
As for `Cc1ncc(CO)c(CO)c1O`, the call was inactive.
Regarding `Cc1c2ccccc2c(C)c2c1ccc1ccccc12`, the AC50 was 78.8 µM (active).
For the compound `O=c1c(-c2ccc(O)cc2)coc2cc(O)cc(O)c12`, the result was inactive.
In the case of `CC[C@@H]1C[C@H](N(Cc2cc(C(F)(F)F)cc(C(F)(F)F)c2)C(C)=O)c2cc(C(F)(F)F)ccc2N1C(=O)OC(C)C`, the AC50 was 0.29 µM (active).
Regarding `COc1cc(C(=O)NC2CCN(C)CC2)ccc1Nc1ncc2c(n1)N(C1CCCC1)CC(F)(F)C(=O)N2C`, the compound was called inactive.
On the same count and under the same terms, next, `CCCCCCCCCCCCO`: “inactive”.
For the compound `O=C1c2ccccc2C(=O)N1CCc1noc(-c2ccc(CN3CCCCCC3)s2)n1`, the compound was classed as inactive.
On to `Cc1occc1C(=O)Nc1ccc(C(=O)N2CCC(F)(F)/C(=C\C(=O)N3CCC(N4CCCCC4)CC3)c3ccccc32)cc1`, for which the result was inactive.
With `CCO[Si](CCCNC(N)=O)(OCC)OCC`, the call was inactive.
Regarding `Oc1ccc2ccccc2c1`, the outcome was inactive.
As to `Clc1cc(Cl)c2c(c1)N=C1CCCCCN1C2`, the AC50 was 11.1 µM (active).
Regarding `CCCCOC(=O)c1ccc(O)cc1`, the call was inactive.
Consider `O=C(O)c1ccccc1-n1cc(C(=O)O)c(=O)c2cc(Nc3c(F)cc(F)cc3Cl)c(Cl)cc21`, for which the AC50 is 3.09 µM (active).
On to `CC(C)(C)c1csc(-c2cc3cc(OCc4ccccc4CC(=O)O)ccc3o2)n1`, for which the half-maximal activity concentration (AC50) was 76.1 µM (active).
Turning to `CCCCCCCCCCCC[N+](C)(C)C`, the AC50 is 58.6 µM (active).
Take `CC(C)(C)c1cc(/C=C2\SC(N)=NC2=O)cc(C(C)(C)C)c1O`: the AC50 is 90.9 µM (active).
With `CCCCCCCCN(C)CCCCCCCC`, the result was inactive.
As for `COc1cccc([C@H](O)C2CCN(CCc3ccc(F)cc3)CC2)c1OC`, the AC50 was 50 µM (active).
On to `CCCCCCCCOC(=O)c1cc(O)c(O)c(O)c1`, for which the call was inactive.
For the compound `Cc1oc2c(NC(=O)c3c(Cl)cccc3Cl)cccc2c1C(C)(C)O`, the AC50 was 81.9 µM (active).
On the same count and under the same terms, next, `CC[C@H](NC(=O)c1cc(F)ccc1NS(=O)(=O)c1cccc2cccnc12)c1ccccc1`: 0.957 µM (active).
In the case of `O=C=NCCCCCCN=C=O`, the outcome was inactive.
As for `CCCCCCCCCCCO`, the compound was called inactive.
Take `OCCO`: the result was inactive.
For the compound `CN(C)C(=O)C1(N2CCCCC2)CCN(CC[C@@]2(c3ccc(Cl)c(Cl)c3)CN(C(=O)c3ccccc3)CCO2)CC1`, the AC50 was 25.7 µM (active).
On to `O=C(O)c1ccccc1C(=O)OCc1ccccc1`, for which the result was inactive.
Same read-out and setting: next, `Cc1cccc2ccccc12`: “inactive”.
On to `Cc1cc(F)ccc1-c1cc(N2CC[C@@H](O)[C@H]2CO)ncc1N(C)C(=O)C(C)(C)c1cc(C(F)(F)F)cc(C(F)(F)F)c1`, for which the AC50 is 0.588 µM (active).
